Assay results: PubChem BioAssay (EPA / NIEHS)
Several values for one entry are separate records, joined by “and”; a condition that tells them apart may be missing. Identical values can stand only once. Activity calls are given as the source filed them. How the source made its calls: active means hit-call score of the fitted dose curve at least 0.9, where 1 is the maximum; inactive means score below 0.9.

Read-out: Collagen III, COL3A1 (gene 1281)
Test: BSK_hDFCGF_CollagenIII: BioMAP Diversity Plus: hDFCGF Assay for Collagen III Biomarker Activity (AID 2283056)
Conditions: primary human foreskin fibroblasts; actives raise or lower the signal
Description: BSK_hDFCGF is a cell-based, multiplexed-readout assay that uses foreskin fibroblast, a human skin primary cell, with measurements taken at 24 hours after chemical dosing in a 96-well plate.BSK_hDFCGF_CollagenIII is an assay component measured in the BSK_hDFCGF assay. It measures Collagen antibody related to regulation of gene expression using ELISA technology.Data from the assay component BSK_hDFCGF_CollagenIII was analyzed into 1 assay endpoint. This assay endpoint, BSK_hDFCGF_CollagenIII, was analyzed with bidirectional fitting relative to DMSO as the negative control and baseline of activity. Using a type of binding reporter, gain or loss-of-signal activity can be used to understand changes in the signaling as they relate to the gene COL3A1. Furthermore, this assay endpoint can be referred to as a primary readout, because this assay has produced multiple assay endpoints where this one serves a signaling function. To generalize the intended target to other relatable targets, this assay endpoint is annotated to the cell adhesion molecules intended target family, where the subfamily is collagen.
The levels of cell surface (or secreted, indicated by the prefix "s") biomarker endpoints were measured by ELISA. Overt cytotoxicity to cells in confluent adherent cultures (all systems other than the BT system) was assessed by measuring total protein levels using sulforhodamine B (SRB) staining in parallel cultures at the time of biomarker measurements, indicated as SRB endpoints. For proliferation assays for adherent cell types, individual cell types are cultured at sub-confluence and relative cell numbers quantified by SRB staining at time points optimized for each system (48 h: 3C and CASM3C systems; 72 h: BT and HDF3CGF systems; 96 h: SAg system). SRB was performed by staining cells with 0.1% SRB after fixation with 10% TCA and reading wells at 560 nm.Viability and proliferation of PBMC (T cells) was quantified by Alamar Blue reduction for the SAg and BT systems. For PBMC viability (referred to as PBMC Cytotoxicity within the assay endpoint names), cells were plated (75,000/well in a 96-well plate) and then chemical samples added for 1 h before addition of activators, SEB and TSST-1 (20 ng/mL final concentration each). Cells were incubated for 90 h. Then, Alamar Blue (20 uL/well) (Invitrogen, Cat DAL1100) was added for 6 h, and the plates were read with a fluorescence microplate reader at 546/580 nm (excitation/emission). For PBMC proliferation, cells were plated and activated as above but incubated for only 16 h prior to addition of Alamar Blue. Plates were read after 6 h.

Structure (SMILES) | outcome | AC50
COC(=O)Nc1nc2ccccc2[nH]1 | inactive | 
CCN(CC)N=O | inactive | 
OCCOCCO | inactive | 
Cc1ccc(N)cc1 | inactive | 
CCNS(=O)(=O)C(F)(F)C(F)(F)C(F)(F)C(F)(F)C(F)(F)C(F)(F)C(F)(F)C(F)(F)F |  | 5.82 µM (active) and 18.6 µM (active) and 22 µM (active)
CCN(CC)CCO | inactive | 
Clc1ccc(Cl)c(Cl)c1 | inactive | 
O=C(N[C@H](c1ccccc1)[C@@H]1CN2CCC1CC2)c1c(Cl)ccc(C(F)(F)F)c1Cl | inactive | 
Nc1ccc(Cc2ccc(N)cc2)cc1 | inactive | 
CS(=O)(=O)NC(=O)c1cc(Oc2ccc(C(F)(F)F)cc2Cl)ccc1[N+](=O)[O-] | inactive | 
CC(C)COC(=O)c1ccccc1C(=O)OCC(C)C |  | 23.9 µM (active)
CNC(=O)Oc1cccc2c1OC(C)(C)C2 | inactive | 
Oc1ccccc1Cl | inactive | 
Nc1ccc(Cl)cc1N | inactive | 
Cc1ccc(N=C=O)cc1N=C=O | inactive | 
Nc1cc(Cl)cc(C(=O)O)c1Cl | inactive | 
Nc1ccc(N=Nc2ccccc2)cc1 |  | 20 µM (active)
C=CCc1ccc2c(c1)OCO2 | inactive | 
O=C(Nc1ccccc1)c1ccccc1I | inactive | 
CCOC(=O)[C@]1(c2ccccc2)Oc2ccccc2[C@@H]1N |  | 31.9 µM (active)

Structure (SMILES) | outcome | AC50
CCC12COCN1COC2 | inactive | 
CN(C)c1ccc(C(=O)c2ccc(N(C)C)cc2)cc1 | inactive | 
ClC1=C(Cl)[C@]2(Cl)[C@H]3[C@H]([C@@H]4C=C[C@H]3C4)[C@@]1(Cl)C2(Cl)Cl |  | 13.7 µM (active)
N#CC(Br)Br | inactive | 
O=C1CCCO1 | inactive | 
COC(=O)c1ccccc1N | inactive | 
CC(C)(C)OOC(=O)c1ccccc1 |  | 35.1 µM (active)
c1ccc(NNc2ccccc2)cc1 | inactive | 
ClC1=C(Cl)C2(Cl)C3C(Cl)C=CC3C1(Cl)C2(Cl)Cl (stereo not given) |  | 6.97 µM (active)
CCC(C)c1ccc(O)cc1 (stereo not given) | inactive | 
CCC[CH2][Sn]([Cl])([CH2]CCC)[CH2]CCC |  | 0.316 µM (active)
Cc1ccc(N)c(N)c1 |  | 6.88 µM (active)
CCCCCCCCCCCCCN1CC(C)OC(C)C1 (stereo not given) | inactive | 
CN(C)c1ccccc1 | inactive | 
CC(C)(OOC(C)(C)c1ccccc1)c1ccccc1 |  | 12.8 µM (active)
C[C@]12C=CC3=C4CCC(=O)C=C4CC[C@H]3[C@@H]1CC[C@@H]2O | inactive | 
CCCCCCCCn1sccc1=O |  | 2.42 µM (active)
COP(=S)(OC)SCN1C(=O)c2ccccc2C1=O | inactive | 
CC(C)N(Cc1ccccc1)C(=O)C(C)(C)C | inactive | 
OCCCBr | inactive | 
